The sample as a whole holds a higher share of hits than the screen did.
USP2a inh: blocks human ubiquitin-specific protease USP2a; 330,000 compounds, 0.01% hits; USP2 core, Ub-CHOP2 coupled fluorogenic reporter, 485/531; Potency, µM (titrated, usually from 38.3 µM), hits mostly inhibitors; O75604; AID 463254
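USP2 core (10nM final) preincubated 30min RT with compound in 20mM Tris-HCl pH 8.0, 2mM CaCl2, 2mM beta-mercaptoethanol, 0.05% CHAPS; 25nM Ub-CHOP2 plus 25nM reporter substrate added, fluorescence (Ex485/Em531) read after 60min.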
ClpP mod: qHTS Assay for Activators of ClpP | ATP-dependent Clp protease proteolytic subunit (Bacillus subtilis (strain 168)), P80244 | purified B. subtilis ClpP, FRET peptide cleavage, 20 min | Potency, µM (series often up to 57.5 µM) | 340,000 compounds, 1.9% hits | AID 651965, 2013; active = well fitted falling curve with a large enough effect; inconclusive = small, poorly fitted or top-dose-only effect; inactive = no such curve, though single readings can be large or run the other way; also: the source files actives as falling curves though it sought activators and does not explain the sign; nearly all actives have a fitted effect of over 65% in size
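Buffer: 100 mM Tris/HCl pH8, 100 mM KCl, 0.05% low protease BSA, 2.5% glycerol, 0.01% Tween-20. ClpP 10 microg/mL final; 20 min RT; delta FRET normalized to ADEP and DMSO controls.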
GALK inhibitor: galactokinase (human) inhibition | P51570 | Purified GALK, Kinase-Glo residual ATP luminescence | Potency, µM (top dose mostly 57.5 µM), hits mostly inhibitors | 270,000 compounds, 0.007% hits
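Quantitative HTS: GALK 5 nM, ATP 35 uM, galactose 100 uM, 1 h room temperature, then luciferase-based ATP detection.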
Eya2 inh: inhibitors of human Eya2 phosphatase activity; recombinant Eya2, OMFP fluorescence dephosphorylation (OMFP is methylfluorescein phosphate); Potency, µM (doses to about 76.9 µM), hits mostly inhibitors; 330,000 compounds, 0.006% hits; AID 488837
Target sequence (O00167 whole entry, looked up): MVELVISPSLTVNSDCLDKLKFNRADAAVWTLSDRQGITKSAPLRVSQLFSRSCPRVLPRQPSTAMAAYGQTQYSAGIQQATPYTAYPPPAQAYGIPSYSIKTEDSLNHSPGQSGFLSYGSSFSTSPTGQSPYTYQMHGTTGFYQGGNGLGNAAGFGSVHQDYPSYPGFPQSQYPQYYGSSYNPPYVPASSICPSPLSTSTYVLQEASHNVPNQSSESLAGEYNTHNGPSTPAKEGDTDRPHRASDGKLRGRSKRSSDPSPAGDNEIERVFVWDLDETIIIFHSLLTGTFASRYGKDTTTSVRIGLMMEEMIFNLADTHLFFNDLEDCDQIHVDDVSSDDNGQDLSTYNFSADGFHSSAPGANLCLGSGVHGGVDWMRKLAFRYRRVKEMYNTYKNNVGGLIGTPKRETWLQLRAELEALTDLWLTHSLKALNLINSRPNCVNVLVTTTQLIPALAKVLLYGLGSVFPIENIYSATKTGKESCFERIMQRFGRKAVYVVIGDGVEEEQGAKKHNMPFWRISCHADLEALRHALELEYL
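Eya2 protein (added as 0.2 uM solution) was preincubated with compound for 10 min at ambient temperature in 50 mM HEPES pH 7.5, 50 mM NaCl, 5 uM MgCl2, 0.05% BSA, 1 mM DTT. OMFP (added at 50 uM) then reacted 10 min; fluorescence read at 485/525 nm.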
Hits are given with their value; n = inactive; u = inconclusive; x = no result given; ! = a repeat was not active; [ ] = another dose, or the depositor's remark. Unless noted, calls follow the shape of the dose curve; as a rule, active = well fitted inhibition curve with a large enough effect; inconclusive = small, poorly fitted or top-dose-only effect, or effect the other way; inactive = flat fitted curve, though single readings scatter.

SMILES	USP2a inh	ClpP mod	GALK inhibitor	Eya2 inh
Cc1ccc(C(=O)N2CCCC(N(C)Cc3ccccc3)C2)s1 (stereo not given)	n	22µM	n	n
O=C(CN1CCC(n2nnc3cc(F)ccc32)CC1)Nc1ccc2c(c1)CCC2	n	14µM	n	n
CCOc1ccccc1-c1cc(-c2ccccc2)nc2c1c(=O)n(C)c(=O)n2C	n	32µM	n	n
OCC(O)CSc1nc(-c2ccccc2)nc2c1CCC2 (stereo not given)	n	x	n	n
CC(=O)Nc1ccc(C(=O)COC(=O)Cc2ccsc2)c(F)c1	n	x	x	n
O=C1[C@@H]2[C@@H](CN3CN(c4ccccc4)N=C(c4ccccc4)[C@@]23c2ccccc2)C(=O)N1c1ccccc1	x	3.5µM	x	x
COc1ccc(OC)c(-c2csc(NC(=O)C3=COCCO3)n2)c1	n	32µM	x	n
CSc1ncccc1C(=O)OCC(=O)NCCC1=CCCCC1	n	n	x	n
COc1ccccc1CCn1c(N)c(C#N)c2nc3ccccc3nc21	n	32µM	n	n
CCOC(=O)/C=C1\NC(C)(C)Cc2cc(OC)c(OC)cc21	n	n	n	n
Cc1ccc(C)c2[nH]c(=O)c(C(c3nnnn3CCc3ccccc3)N3CCOCC3)cc12 (stereo not given)	n	28µM	n	n
CCCc1cc(=O)oc2cc(C)cc(OCC(=O)NC3CC3)c12	n	n	n	n
CCN(CC)c1nc(N)c2c(N)nc3c(c2c1C#N)CC(c1ccccc1)O3 (stereo not given)	n	28.2µM	n	n
CCOc1ccc2nc(NCCNC(=O)c3cc(OC)c(OC)c(OC)c3)c(C#N)cc2c1	n	n	n	n
O=C(O)c1[nH]c2ccccc2c1NS(=O)(=O)c1ccc(F)cc1	n	n	n	n
CCC(C)Sc1nnc(CNC(=O)C23CC4CC(CC(C4)C2)C3)n1C1CCCCC1 (stereo not given)	n	n	n	n
CCCNC(=O)c1oc2ccc3c(c2c1C)C(=O)CC(C)(C)O3	n	28.2µM	n	n
O=S1(=O)N=C(N/N=C/c2ccc(Br)o2)c2ccccc21	n	x	n	n
S=C1NCCOCCOCCOCCNC(=S)NCCOCCOCCOCCN1	n	n	n	n
O=C(O)c1ccc2c(c1)CCCN2	n	n	n	n
CC1CC(C)CN(CCCNC(=O)c2cc3c(=O)[nH]c4ccccc4c3n2C)C1 (stereo not given)	n	n	n	n
COc1ccc(/C=N/Nc2nc3ccccc3[nH]2)cc1OC	n	n	n	n
CCC(CC)c1nnc(NC(=O)C2CC(=O)N(CCc3ccc(OC)c(OC)c3)C2)s1 (stereo not given)	n	n	x	n
O=C(NCc1ccc(Cl)cc1)c1cnc(N2CCCCC2)c2ccccc12	x	28µM	x	x
COc1cc(CNc2cccc(C(=O)O)c2)cc(Br)c1OCC(=O)NC(C)(C)C	n	25µM	n	n
SMILES	USP2a inh	ClpP mod	GALK inhibitor	Eya2 inh
C[C@@H]1CN([C@H](C)CO)C(=O)c2cc(/C=C/c3ccccc3)cnc2O[C@H]1CN(C)C(=O)NC1CCCCC1	x	n	x	x
CC(C)(C)NCc1cc2ccccc2[nH]c1=O	n	n	n	n
COC(=O)NNC(=O)/C=C/c1ccccc1	n	n	n	n
O=C(CCN1C(=O)NC2(CCCC2)C1=O)Nc1ccc(-c2nc3ccccc3s2)cc1	n	20µM	x	n
Cc1ccc(OCCNC(=O)C2CCCCC2)cc1	n	x	n	n
Cc1cc(C(=O)OCC(=O)N(C)c2ccccc2)c(C)o1	n	n	x	n
CC(=O)c1ccc(OCc2cc(C(=O)N3CCC[C@H]3CO)no2)cc1	n	n	n	n
N#Cc1c(N2CCCCC2)nc(N)c2c(N)nc3c(c12)CC(c1ccccc1)O3 (stereo not given)	n	28.2µM	x	n
O=C(O)CCCNC(=O)c1cncc(O)c1	n	u	n	n
Cc1cccc(C2N=C(N)Nc3nc4ccccc4n32)c1 (stereo not given)	n	25.1µM!	n	n
Cc1[nH]nc2nc(SCC(=O)NCC3CCCO3)n(-c3ccc(Br)cc3)c(=N)c12 (stereo not given)	n	n	n	n
CC(NC(=O)OCc1ccccc1)C(=O)Oc1cc2oc(=O)cc(-c3ccccc3)c2cc1Cl (stereo not given)	n	25µM	n	n
O=C1NCC(COc2cccc3ccccc23)O1 (stereo not given)	n	x	n	n
O=C(Nc1ccc2ccccc2c1)c1cn(-c2ccccc2)nc1-c1cccs1	n	32µM	n	n
CNc1ccccc1C(=O)OC(C)C(=O)Nc1ccc(S(=O)(=O)N2CCCC2)cc1 (stereo not given)	n	28µM	n	n
Cc1ccc(-c2cc(C(F)F)nc(N3CCC(C)CC3)n2)cc1	n	25.1µM	n	n
C=C1c2cc(OC)ccc2NC(=O)N1CC	n	3.2µM	n	n
O=C1OCc2cc(NC(=O)C3CCCO3)ccc21 (stereo not given)	n	n	n	n
COc1ccc(-n2c(Cc3cccn3C)nnc2SCC(=O)Nc2ccc(C)cc2C)cc1	n	n	n	n
Cc1ccc(F)cc1NC(=O)CN1CCN(Cc2ccccc2)CC1	n	n	n	n
CN(Cc1ccc(Cl)cc1Cl)C(=O)CN1C(=O)NC2(CCCC2)C1=O	n	25µM	x	n
COc1ccc(-n2c(N)c(C(=O)NCc3ccco3)c3nc4ccccc4nc32)c(OC)c1	n	11.2µM	n	n
Cc1cc(C)c(C#N)c(N2CCCC2)n1	n	3.5µM	n	n
CC(C)c1nc(NCCO)c(C#N)c2c1CCCC2	n	x	n	n
COc1ccc(OC)c(NC(=O)Cn2cnc3c(cnn3-c3ccccc3)c2=O)c1	n	n	n	n
SMILES	USP2a inh	ClpP mod	GALK inhibitor	Eya2 inh
CC(c1cccs1)N(Cc1ccco1)C(=O)Nc1ccc(Cl)c(Cl)c1 (stereo not given)	n	n	n	n
CCc1ccc(S(=O)(=O)c2ccc(-n3nc(C)cc3N)cc2)cc1	n	x	n	n
CCn1nc(C)c(Oc2ccccc2O)c1C	n	n	n	n
COc1cccc(-c2cc(C(F)(F)F)nc(N3CCOCC3)n2)c1	n	n	n	n
C=CCn1c(=O)c2ccc(C(=O)NCc3ccccc3)cc2n(Cc2cccc(Cl)c2)c1=O	n	28.2µM	x	n
Cn1c(N)c(C(=O)COC(=O)CNC(=O)c2ccccc2Cl)c(=O)n(C)c1=O	n	n	x	n
COc1cc2c(cc1OC)C(=O)CCC2	x	28.2µM	x	x
COCCC(=O)N1CCC(Oc2ccc(C(=O)NCCCC3CCCC3)cc2)CC1	n	32µM	n	n
CCOc1cc(CNc2cccc3ccccc23)cc(Br)c1OCC(=O)NC(C)(C)C	n	8.9µM	n	n
COc1ccc(S(=O)(=O)N2CCOCC2)cc1NC(=O)COC(=O)C1CCC1	n	35µM	x	n
CCCCN(C(=O)CCC(=O)Nc1cc(C)on1)C(C(=O)NC1CCCC1)c1ccc(OCC)cc1 (stereo not given)	n	x	n	n

Compound activity as filed in PubChem BioAssay.
